Assay [1] is described as follows: qHTS RealTime-Glo MT Cell Viability Assay in HEK293 cells - 40 hour (AID 1224874). Also: nearly all actives have a fitted effect of over 50% in size. Also: potency is read from the fitted curve at half-maximal effect. As to conditions: RealTime-Glo luminescence; max response: stronger effect = lower value. The method in brief: (§1)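 qHTS format; HEK293 cells with NanoLuc/prosubstrate reagent, 37 C/5% CO2 for 5 h pre-dosing; compounds 23 nL in DMSO; luminescence at each time point reflects viable cells.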
On the technique in general: Quantitative high-throughput screening tests each substance at several concentrations.

Assay [2] can be described thus: A CellTox Green Cytotoxicity Assay to monitor cytotoxicity in HEK293 cells - 24 hour (AID 1224875). Also: series mostly up to about 77 µM; nearly all actives have a fitted effect of over 45% in size. In a few lines: (§2)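 Each value comes from one timepoint of a single continuous run in which HEK293 cells with CellTox Green were exposed to compound for up to 40 h at 37 C, dye fluorescence rising with cell death.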
Assay [3] in a line: A CellTox Green Cytotoxicity Assay to monitor cytotoxicity in HepG2 cells - 16 hour (AID 1224876). Also: nearly all actives have a fitted effect of over 45% in size. In a few lines:
(§3)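 Continuous culture of HepG2 cells with a membrane-impermeant DNA dye; rising fluorescence marks dead cells. Compound exposure lasted up to 40 h at 37 C, with reads every 8 h from 0 h.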

Assay [4] is described as follows: qHTS RealTime-Glo MT Cell Viability Assay in HepG2 cells - 32 hour (AID 1224877). Also: nearly all actives have a fitted effect of over 55% in size. In a few lines: (§4)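 Cell number in HepG2 cultures estimated from NanoLuc luminescence generated by metabolic reduction of a prosubstrate by living cells. The homogeneous, nonlytic format allowed repeated reads at 0, 8, 16, 24, 32 and 40 h of compound exposure.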
Assay [5] in a line: A CellTox Green Cytotoxicity Assay to monitor cytotoxicity in HepG2 cells - 24 hour (AID 1224878). Also: nearly all actives have a fitted effect of over 45% in size. The method in brief: as §3
The nature of assay [6]: A CellTox Green Cytotoxicity Assay to monitor cytotoxicity in HepG2 cells - 40 hour (AID 1224879). Also: nearly all actives have a fitted effect of over 40% in size. Also: potency is read from the fitted curve at half-maximal effect. In a few lines:
as §3

Assay [7] is described as follows: qHTS RealTime-Glo MT Cell Viability Assay in HEK293 cells - 0 hour (AID 1224880). Also: top concentration of the series differs between compounds; nearly all actives have a fitted effect of over 45% in size. In a few lines:
as §1

Assay [8] in a line: A CellTox Green Cytotoxicity Assay to monitor cytotoxicity in HEK293 cells - 32 hour (AID 1224881). Also: nearly all actives have a fitted effect of over 40% in size. The method in brief:
as §2

A short description of assay [9]: A CellTox Green Cytotoxicity Assay to monitor cytotoxicity in HepG2 cells - 0 hour (AID 1224882). Also: nearly all actives have a fitted effect of over 35% in size. In a few lines: as §3
Assay [10] can be described thus: A CellTox Green Cytotoxicity Assay to monitor cytotoxicity in HepG2 cells - 32 hour (AID 1224883). Also: nearly all actives have a fitted effect of over 50% in size. In a few lines:
as §3

The nature of assay [11]: A CellTox Green Cytotoxicity Assay to monitor cytotoxicity in HEK293 cells - 8 hour (AID 1224884). Also: nearly all actives have a fitted effect of over 35% in size. The method in brief: as §2
Assay [12] in a line: qHTS RealTime-Glo MT Cell Viability Assay in HepG2 cells - 16 hour (AID 1224885). Also: nearly all actives have a fitted effect of over 50% in size. The method in brief: as §4
Assay [13] is described as follows: qHTS RealTime-Glo MT Cell Viability Assay in HEK293 cells - 24 hour (AID 1224886). Also: nearly all actives have a fitted effect of over 50% in size. Also: potency is read from the fitted curve at half-maximal effect. In a few lines: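 Homogeneous bioluminescent viability format in HEK293 cells (600 cells/well). Following 5 h at 37 C/5% CO2, 23 nL compound was pintooled; the signal was measured repeatedly during 40 h incubation.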
Assay [14] can be described thus: qHTS RealTime-Glo MT Cell Viability Assay in HEK293 cells - 8 hour (AID 1224887). The method in brief: as §1
The nature of assay [15]: A CellTox Green Cytotoxicity Assay to monitor cytotoxicity in HEK293 cells - 16 hour (AID 1224888). Also: nearly all actives have a fitted effect of over 35% in size. The method in brief:
as §2

A short description of assay [16]: qHTS RealTime-Glo MT Cell Viability Assay in HepG2 cells - 0 hour (AID 1224889). Also: nearly all actives have a fitted effect of over 50% in size. The method in brief:
as §4

Assay [17] in a line: A CellTox Green Cytotoxicity Assay to monitor cytotoxicity in HepG2 cells - 8 hour (AID 1224890). Also: nearly all actives have a fitted effect of over 45% in size. In a few lines:
as §3

The nature of assay [18]: qHTS assay to identify small molecule antagonists of the estrogen receptor alpha (ER-alpha) signaling pathway using the BG1 cell line in the presence of 0.1 nM 17-beta-estradiol - cell viability counter screen (AID 1259241). Also: nearly all actives have a fitted effect of over 40% in size. In a few lines: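 In this screen, hormone-deprived VM7Luc4E2 cells were seeded at 4,000 per well, dosed with compound and 0.1 nM estradiol final, and incubated 22 hr at 37C and 5% CO2; fluorogenic live-cell protease signal reported viability.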

A short description of assay [19]: qHTS assay to identify small molecule antagonists of the androgen receptor (AR) signaling pathway using the MDA cell line in the presence of 0.5 nM R1881 - cell viability counter screen (AID 1259242). Also: nearly all actives have a fitted effect of over 45% in size. In a few lines:
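Fluorescence from CellTiter-Fluor, which reports protease activity of live cells, was read 30 min after reagent addition to MDA-kb2 cells that had been incubated 16 hr with compound and 0.5 nM R1881.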

From PubChem BioAssay (Tox21) come the findings set out here.

SMILES strings stand for the structures. Where “and” joins values, the source holds several entries; their conditions need not be identical. Equal entries are not always repeated. Inconclusive results are not listed. Where a structure was tested more than once in an assay, its records may differ in their call. Calls of active or inactive are those of the source. Calls follow the shape of the dose curve; as a rule, active = well fitted curve in the direction sought with a large enough effect in the repeat runs; inconclusive = weak or mixed curves; inactive = no such curve, though single readings can be large; an effect the other way counts as inactive or inconclusive.
% is scaled to controls: 0 for no effect and ±100 for the full control effect.

For `CC(C)C1(C)N=C(c2nc3ccccc3cc2C(=O)O)NC1=O` (centres undefined), the max response in assay [1] is 4.12% (inactive) and 2.1% (inactive). In addition, the Potency entry in [2], in assay [3], in assay [5], in [6], in assay [8] and in [9] was “inactive” in each case. Moreover, the Potency result in assay [10], in [11], in [13], in assay [15], in assay [17] and in [18] was “inactive” throughout. In addition, the compound was classed as inactive in assay [4], in assay [7], in [12], in [14], in [16] and in assay [19].

Take `COc1ccc2c3c1O[C@H]1[C@@H](O)C=C[C@H]4[C@@H](C2)N(C)CC[C@@]341`: the Potency in [1] is 24.2 µM (active); in assay [6], 30.4 µM (active) and inactive; in assay [13] it was 48.2 µM (active) and inactive. Moreover, the max response in assay [1] was 0.391% (inactive). The Potency entry in assay [2], in assay [3], in [5], in assay [8], in assay [9] and in assay [10] was “inactive” in each case. In addition, the Potency result in assay [11], in [15], in assay [17] and in assay [18] was “inactive” in each case. The outcome in assay [4], in assay [7], in assay [12], in assay [14], in assay [16] and in assay [19] was inactive.

Turning to `CC(C)C#N`, the max response in assay [1] is 8.8% (inactive) and 1.31% (inactive). Moreover, the Potency entry in assay [2], in assay [3], in [5], in [6], in assay [8] and in assay [9] was “inactive” throughout. For the same compound, the Potency result in assay [10], in [11], in assay [13], in assay [15], in assay [17] and in assay [18] was “inactive” each time. In addition, the result in [4], in assay [7], in assay [12], in assay [14], in assay [16] and in assay [19] was inactive.

Regarding `CCOP(OCC)OCC`, in assay [1], the max response was 7.3% (inactive) and 7.34% (inactive). For the same compound, the Potency result in [2], in assay [3], in [5], in assay [6], in assay [8] and in assay [9] was “inactive” in each case. Also, the Potency entry in assay [10], in [11], in assay [13], in assay [15], in assay [17] and in assay [18] was “inactive” throughout. The compound was called inactive in [4], in assay [7], in assay [12], in assay [14], in assay [16] and in [19].

For `CCN(CC)CCO`, the max response in assay [1] was 2.53% (inactive) and -12.7% (inactive). For the same compound, the Potency result in [2], in [3], in assay [5], in [6], in assay [8] and in assay [9] was “inactive” throughout. Besides, the Potency entry in assay [10], in assay [11], in [13], in assay [15], in assay [17] and in [18] was “inactive” in each case. For the same compound, the call in assay [4], in assay [7], in assay [12], in [14], in assay [16] and in [19] was inactive.

For the compound `CCC12COCN1COC2`, the max response in assay [1] was 1.37% (inactive) and 3.08% (inactive). For the same compound, the Potency result in assay [2], in assay [3], in [5], in assay [6], in [8] and in assay [9] was “inactive” each time. For the same compound, the Potency result in [10], in assay [11], in assay [13], in assay [15], in [17] and in assay [18] was “inactive” each time. Also, the call in assay [4], in assay [7], in assay [12], in [14], in [16] and in assay [19] was inactive.

As for `Cc1ccc([N+](=O)[O-])cc1C`, the max response in [1] was -0.25% (inactive) and 2.38% (inactive). Further, the Potency result in assay [2], in [3], in assay [5], in [6], in assay [8] and in [9] was “inactive” each time. The Potency result in assay [10], in assay [11], in assay [13], in assay [15], in assay [17] and in [18] was “inactive” throughout. Further, the compound was called inactive in [4], in assay [7], in assay [12], in assay [14], in assay [16] and in [19].

Consider `Nc1ccccc1C(=O)O`, for which, in assay [1], the max response was 10.4% (inactive) and 8.34% (inactive). Further, the Potency entry in assay [2], in assay [3], in [5], in assay [6], in assay [8] and in assay [9] was “inactive” in each case. For the same compound, the Potency result in assay [10], in assay [11], in [13], in [15], in assay [17] and in assay [18] was “inactive” in each case. Besides, the compound was called inactive in assay [4], in assay [7], in assay [12], in assay [14], in assay [16] and in assay [19].

With `Clc1ccccc1Cl`, the max response in assay [1] was 2.45% (inactive) and -10.4% (inactive). The Potency result in assay [2], in [3], in assay [5], in assay [8], in [9] and in assay [10] was “inactive” in each case. Also, the Potency result in assay [11], in [13], in assay [15], in assay [17] and in assay [18] was “inactive” in each case. Besides, the result in assay [4], in assay [7], in assay [12], in assay [14], in [16] and in [19] was inactive. Besides, in [6], the Potency result was “inactive and 54.9 µM (active)”.

As for `CCCN(CCC)N=O`, the max response in assay [1] is -0.648% (inactive) and 5.21% (inactive). Further, the Potency result in [2], in [3], in assay [5], in assay [6], in assay [8] and in assay [9] was “inactive” each time. In addition, the Potency entry in assay [10], in [11], in [13], in assay [15], in assay [17] and in assay [18] was “inactive” each time. Further, the result in [4], in [7], in assay [12], in [14], in [16] and in assay [19] was inactive.

`O=c1n(Cl)c(=O)n(Cl)c(=O)n1Cl`: the max response in [1] was 1.37% (inactive) and 3.54% (inactive). Further, the Potency entry in assay [2], in assay [3], in assay [5], in assay [6], in [8] and in assay [9] was “inactive” in each case. Further, the Potency result in assay [10], in [11], in assay [13], in assay [15], in [17] and in [18] was “inactive” throughout. In addition, the compound was called inactive in assay [4], in assay [7], in assay [12], in [14], in [16] and in [19].

On to `CN(C)[C@@H]1C(=O)C(C(N)=O)=C(O)[C@@]2(O)C(=O)C3=C(O)c4c(O)cccc4[C@@](C)(O)[C@H]3C[C@@H]12`, for which, in assay [1], the max response was 8.71% (inactive) and 13.3% (inactive) and -4.27% (inactive). Further, the Potency entry in [2], in assay [3], in assay [5], in assay [6], in [8] and in assay [9] was “inactive” throughout. The Potency result in [10], in assay [11], in assay [13], in [15], in [17] and in assay [18] was “inactive” throughout. Besides, the call in [4], in assay [7], in assay [12], in [14], in assay [16] and in [19] was inactive.
